# Measured values reported in PubChem BioAssay (EPA / NIEHS).
# Active and inactive are the calls of the source. How the source made its calls: active means hit-call score of the fitted dose curve at least 0.9, where 1 is the maximum; inactive means score below 0.9.
# Target: Cytochrome P450 2C18 (Homo sapiens) (UniProt P33260)
# Assay: NVS_ADME_hCYP2C18: NovaScreen (NVS) CYP450-related Enzyme Activity (ADME) Assay for human CYP2C18 (AID 2283103)
# Procedure: NVS_ADME_hCYP2C18 is a biochemical, single-readout assay that uses extracted gene-proteins in a cell-free assay. Measurements were taken 0.5 hour after chemical dosing in a 96-well plate.NVS_ADME_hCYP2C18 is one of one assay component(s) measured or calculated from the NVS_ADME_hCYP2C18 assay. It is designed to make measurements of enzyme activity, a form of enzyme reporter, as detected with fluorescence intensity signals by Fluorescence technology.Data from the assay component NVS_ADME_hCYP2C18 was analyzed into 1 assay endpoint. This assay endpoint, NVS_ADME_hCYP2C18, was analyzed in the positive analysis fitting direction relative to Acetonitrile as the negative control and baseline of activity. Using a type of enzyme reporter, loss-of-signal activity can be used to understand changes in the enzymatic activity as they relate to the gene CYP2C18. Furthermore, this assay endpoint can be referred to as a primary readout, because this assay has produced multiple assay endpoints where this one serves a enzymatic activity function. To generalize the intended target to other relatable targets, this assay endpoint is annotated to the cyp intended target family, where the subfamily is xenobiotic metabolism.
# Binding assays used specific radioligands (tritiated, iodinated) with non-radioactive competitive displacement ligands in agonist or antagonist protocols (as indicated) and various reference compounds and inhibitors to titrate specific binding to receptors and transporters. Most enzyme assays (CYPs, kinases, phosphatases, proteases, HDACs) used recombinant protein and specific substrates (fluorescence mostly, some colorimetric and radioactive) and inhibitors, followed by a biochemical separation of substrate and product. All assays for the biochemical HTS were initially run in duplicate at a single concentration (10 uM for CYP450 assays and 25 uM for all others). Assay-chemical combinations meeting a pre-defined threshold (e.g., 30% inhibition and other criteria defined below) were then run in singleton concentration-response format with maximum concentration of 20 uM for CYPs and 50 uM for all others. Each assay was run with positive and negative controls, and concurrent controls on every plate. The follow-up (secondary) screen tested active chemical-pairs in concentration series, as well as a few additional assays not tested in the primary screen, some selected negative inactives, and several cases re-run in the concentration series for confirmatory purposes.
# Cytochrome P450 2C18 (Homo sapiens), sequence (P33260 whole entry, looked up): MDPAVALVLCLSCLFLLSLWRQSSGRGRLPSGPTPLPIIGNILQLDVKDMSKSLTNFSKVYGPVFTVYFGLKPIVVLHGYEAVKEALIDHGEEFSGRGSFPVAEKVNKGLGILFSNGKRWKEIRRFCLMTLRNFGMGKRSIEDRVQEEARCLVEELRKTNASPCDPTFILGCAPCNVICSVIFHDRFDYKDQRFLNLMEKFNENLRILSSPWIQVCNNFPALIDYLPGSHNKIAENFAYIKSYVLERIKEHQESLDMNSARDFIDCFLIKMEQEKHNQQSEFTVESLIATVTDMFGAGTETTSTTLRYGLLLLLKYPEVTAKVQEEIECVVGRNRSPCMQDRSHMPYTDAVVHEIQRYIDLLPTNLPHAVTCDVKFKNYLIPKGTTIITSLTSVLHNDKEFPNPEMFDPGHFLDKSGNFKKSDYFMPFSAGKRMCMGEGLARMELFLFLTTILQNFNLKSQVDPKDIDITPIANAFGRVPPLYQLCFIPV
SMILES,AC50,outcome
CC(C)(C)C(O)/C(=C\c1ccc(Cl)cc1Cl)n1cncn1 (configuration not stated),0.0386 µM (active),–
CC(C)N(C(=O)COc1nnc(C(F)(F)F)s1)c1ccc(F)cc1,5.82 µM (active),–
CCCN(CCOc1c(Cl)cc(Cl)cc1Cl)C(=O)n1ccnc1,0.588 µM (active),–
O=C(O)C(F)(F)C(F)(F)C(F)(F)C(F)(F)C(F)(F)C(F)(F)C(F)(F)F,–,inactive
COc1nn(CSP(=S)(OC)OC)c(=O)s1,3.67 µM (active),–
O=S(=O)(O)C(F)(F)C(F)(F)C(F)(F)C(F)(F)C(F)(F)C(F)(F)C(F)(F)C(F)(F)F,0.875 µM (active),–
CC[C@H](C)[C@H]1O[C@]2(C=C[C@@H]1C)C[C@@H]1C[C@@H](C/C=C(\C)[C@@H](O[C@H]3C[C@H](OC)[C@@H](O[C@H]4C[C@H](OC)[C@@H](O)[C@H](C)O4)[C@H](C)O3)[C@@H](C)/C=C/C=C3\CO[C@@H]4[C@H](O)C(C)=C[C@@H](C(=O)O1)[C@]34O)O2 (tested in a mixture with another compound),5.02 µM (active),–
CN1CSC(=S)N(C)C1,4.32 µM (active),–
COP(=S)(OC)Oc1ccc([N+](=O)[O-])cc1,2.7 µM (active),–
Oc1ccc(Cl)cc1Cc1ccccc1,6.87 µM (active),–
CCOC1Oc2ccc(OS(C)(=O)=O)cc2C1(C)C (configuration not stated),5.65 µM (active),–
CC(C)(C)C(O)C(Oc1ccc(Cl)cc1)n1cncn1 (configuration not stated),7.93 µM (active),–
